This is one part of a sample in which the strongest signals are shown more often than they occur.
Tests used:
Assay in all cases: glycan array binding signal (z-score within array); higher = stronger binding
Details in all cases: glycan notation: IUPAC condensed, linker removed
[1] = molecular target: Fuc(a1-2)Gal(b1-4)[Fuc(a1-3)]GlcNAc(b1-3)[Neu5Ac(a2-6)Gal(b1-4)GlcNAc(b1-6)]Gal(b1-4)Glc
In short: (§1)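 From the Consortium for Functional Glycomics database, 3228 arrays were curated, keeping only those whose protein sequence was available. Binding is given as a within-array Z-score averaged across arrays sharing a protein sequence and across linkers. Negative Z-scores can be read as non-binding.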

[2] = molecular target: Fuc(a1-2)[Gal(a1-3)]Gal
In short: as §1

[3] = molecular target: Fuc(a1-2)[GalNAc(a1-3)]Gal(b1-4)GlcNAc(b1-2)Man(a1-3)[Fuc(a1-2)[GalNAc(a1-3)]Gal(b1-4)GlcNAc(b1-2)Man(a1-6)]Man(b1-4)GlcNAc(b1-4)[Fuc(a1-6)]GlcNAc
In short: as §1

[4] = molecular target: Fuc(a1-2)[GalNAc(a1-3)]Gal(b1-4)GlcNAc(b1-3)Gal(b1-4)GlcNAc(b1-3)Gal(b1-4)GlcNAc
In short: as §1

[5] = molecular target: Fuc(a1-2)[GalNAc(a1-3)]Gal(b1-4)[Fuc(a1-3)]GlcNAc(b1-3)GalNAc
In short: as §1

[6] = molecular target: Fuc(b1-3)GlcNAc
In short: as §1

[7] = molecular target: Gal(a1-3)Gal(b1-4)GlcNAc(b1-3)GalNAc
In short: as §1

[8] = molecular target: Gal(a1-6)Glc
In short: as §1

[9] = molecular target: Gal(b1-3)GlcNAc(b1-2)[Gal(b1-3)GlcNAc(b1-6)]Man(a1-6)[Gal(b1-3)GlcNAc(b1-2)Man(a1-3)]Man(b1-4)GlcNAc(b1-4)GlcNAc
In short: as §1

[10] = molecular target: Gal(b1-3)GlcNAc(b1-3)Gal(b1-3)GlcNAc
In short: as §1

[11] = molecular target: Gal(b1-3)[Fuc(a1-4)]GlcNAc
In short: as §1

[12] = molecular target: Gal(b1-3)[Fuc(a1-4)]GlcNAc(b1-3)Gal(b1-3)[Fuc(a1-4)]GlcNAc
In short: as §1

[13] = molecular target: Gal(b1-3)[GlcNAc(b1-6)]GalNAc
In short: as §1

[14] = molecular target: Gal(b1-4)GlcNAc
In short: as §1

[15] = molecular target: Gal(b1-4)GlcNAc(b1-2)Man(a1-3)Man(b1-4)GlcNAc(b1-4)GlcNAc
In short: as §1

[16] = molecular target: Gal(b1-4)GlcNAc(b1-2)[Gal(b1-4)GlcNAc(b1-6)]Man(a1-6)[GlcNAc(b1-4)][Gal(b1-4)GlcNAc(b1-2)Man(a1-3)]Man(b1-4)GlcNAc(b1-4)GlcNAc
In short: as §1

[17] = molecular target: Gal(b1-4)GlcNAc(b1-3)[Fuc(a1-3)GlcNAc(b1-6)]Gal(b1-4)Glc
In short: as §1

[18] = molecular target: Gal(b1-4)GlcNAc(b1-3)[GlcNAc(b1-6)]Gal(b1-4)GlcNAc
In short: as §1

[19] = molecular target: Gal3S6S(b1-4)GlcNAc
In short: as §1

[20] = molecular target: Gal4S(b1-4)GlcNAc
In short: as §1

[21] = molecular target: Gal4S6S(b1-4)GlcNAc
In short: as §1

[22] = molecular target: Gal6S(b1-3)GlcNAc6S
In short: as §1

[23] = molecular target: GalNAc(a1-3)GalNAc(a1-3)Gal(a1-4)Gal(b1-4)GlcNAc
In short: as §1

[24] = molecular target: GalNAc(b1-3)Gal(a1-6)Gal(b1-4)Glc
In short: as §1

[25] = molecular target: GalNAc(b1-4)GlcNAc(b1-2)Man(a1-3)[GalNAc(b1-4)GlcNAc(b1-2)Man(a1-6)]Man(b1-4)GlcNAc(b1-4)GlcNAc
In short: as §1

[26] = molecular target: GalNAc6S(b1-4)GlcNAc
In short: as §1

[27] = molecular target: Glc(a1-4)Glc(a1-4)Glc(a1-4)Glc
In short: as §1

[28] = molecular target: GlcNAc(a1-3)Gal(b1-4)GlcNAc
In short: as §1

[29] = molecular target: GlcNAc(a1-4)Gal(b1-3)GlcNAc
In short: as §1

[30] = molecular target: GlcNAc(a1-4)Gal(b1-4)GlcNAc
In short: as §1

[31] = molecular target: GlcNAc(a1-4)Gal(b1-4)GlcNAc(b1-3)Gal(b1-4)GlcNAc(b1-3)Gal(b1-4)GlcNAc
In short: as §1

[32] = molecular target: GlcNAc(b1-2)Man(a1-3)[GlcNAc(b1-4)][GlcNAc(b1-2)Man(a1-6)]Man(b1-4)GlcNAc(b1-4)[Fuc(a1-6)]GlcNAc
In short: as §1

[33] = molecular target: GlcNAc(b1-2)[GlcNAc(b1-4)]Man(a1-3)[GlcNAc(b1-4)][GlcNAc(b1-2)Man(a1-6)]Man(b1-4)GlcNAc(b1-4)GlcNAc
In short: as §1

[34] = molecular target: GlcNAc(b1-3)Gal(b1-4)GlcNAc(b1-2)[GlcNAc(b1-3)Gal(b1-4)GlcNAc(b1-6)]Man(a1-6)[GlcNAc(b1-3)Gal(b1-4)GlcNAc(b1-2)Man(a1-3)]Man(b1-4)GlcNAc(b1-4)GlcNAc
In short: as §1

[35] = molecular target: GlcNAc(b1-3)Man
In short: as §1

[36] = molecular target: GlcNAc(b1-4)GlcNAc(b1-4)GlcNAc(b1-4)GlcNAc(b1-4)GlcNAc(b1-4)GlcNAc
In short: as §1

[37] = molecular target: GlcNAc(b1-6)Gal(b1-4)GlcNAc
In short: as §1

[38] = molecular target: Man(a1-3)[Man(a1-6)]Man(b1-4)GlcNAc(b1-4)GlcNAc
In short: as §1

[39] = molecular target: Neu5Ac(a2-3)Gal(b1-3)[Fuc(a1-4)]GlcNAc(b1-3)Gal(b1-3)[Fuc(a1-4)]GlcNAc
In short: as §1

[40] = molecular target: Neu5Ac(a2-3)Gal(b1-4)GlcNAc(b1-2)Man(a1-3)[Neu5Ac(a2-3)Gal(b1-4)GlcNAc(b1-2)Man(a1-6)]Man(b1-4)GlcNAc(b1-4)[Fuc(a1-6)]GlcNAc
In short: as §1

[41] = molecular target: Neu5Ac(a2-3)Gal(b1-4)GlcNAc(b1-3)Gal(b1-3)GlcNAc
In short: as §1

[42] = molecular target: Neu5Ac(a2-3)Gal(b1-4)GlcNAc(b1-3)GalNAc
In short: as §1

[43] = molecular target: Neu5Ac(a2-3)Gal(b1-4)GlcNAc(b1-6)GalNAc
In short: as §1

[44] = molecular target: Neu5Ac(a2-3)Gal(b1-4)[Fuc(a1-3)]GlcNAc(b1-3)GalNAc
In short: as §1

[45] = molecular target: Neu5Ac(a2-3)Gal6S(b1-4)GlcNAc
In short: as §1

[46] = molecular target: Neu5Ac(a2-6)Gal(b1-4)GlcNAc(b1-2)Man(a1-3)[GlcNAc(b1-2)Man(a1-6)]Man(b1-4)GlcNAc(b1-4)GlcNAc
In short: as §1

[47] = molecular target: Neu5Ac(a2-6)Gal(b1-4)GlcNAc(b1-2)Man(a1-6)[Man(a1-3)]Man(b1-4)GlcNAc(b1-4)GlcNAc
In short: as §1

[48] = molecular target: Neu5Ac(a2-6)Gal(b1-4)GlcNAc(b1-3)Gal(b1-4)GlcNAc(b1-3)GalNAc
In short: as §1

[49] = molecular target: Neu5Ac(a2-6)Gal(b1-4)GlcNAc(b1-3)Gal(b1-4)[Fuc(a1-3)]GlcNAc(b1-3)Gal(b1-4)[Fuc(a1-3)]GlcNAc
In short: as §1

[50] = molecular target: Neu5Ac(a2-6)GalNAc
In short: as §1

[51] = molecular target: Neu5Ac(a2-6)GalNAc(b1-4)GlcNAc
In short: as §1

[52] = molecular target: Neu5Ac(a2-8)Neu5Ac(a2-8)Neu5Ac(a2-3)[Gal(b1-3)GalNAc(b1-4)]Gal(b1-4)Glc
In short: as §1

[53] = molecular target: Neu5Ac(a2-8)Neu5Ac(a2-8)Neu5Ac(a2-8)Neu5Ac(a2-3)[GalNAc(b1-4)]Gal(b1-4)Glc
In short: as §1

[54] = molecular target: Neu5Gc(a2-6)GalNAc
In short: as §1

B1: Clrb (Mus musculus) (protein)
chain: ITGATKTEQIPVNKTYAACPQNWIGVENKCFYFSEYPSNWTFAQAFCMAQEAQLARFDNQDELNFLMRYKANFDSWIGLHRESSEHPWKWTDNTEYNNTIPIRGEERFAYLNNNGISSTRIYSLRMWICSKLNSYSLHCQTPFFPSGTKHHHHHHHHG
glycan array binding signal (z-score) [1]: -0.359 | glycan array binding signal (z-score) [2]: -0.293 | glycan array binding signal (z-score) [3]: -0.417 | glycan array binding signal (z-score) [4]: -0.215 | glycan array binding signal (z-score) [5]: -0.299 | glycan array binding signal (z-score) [6]: -0.294 | glycan array binding signal (z-score) [7]: -0.505 | glycan array binding signal (z-score) [8]: -0.176 | glycan array binding signal (z-score) [9]: -0.249 | glycan array binding signal (z-score) [10]: -0.431 | glycan array binding signal (z-score) [11]: -0.303 | glycan array binding signal (z-score) [12]: -0.404 | glycan array binding signal (z-score) [13]: -0.186 | glycan array binding signal (z-score) [14]: -0.146 | glycan array binding signal (z-score) [15]: -0.355 | glycan array binding signal (z-score) [16]: -0.157 | glycan array binding signal (z-score) [17]: -0.386 | glycan array binding signal (z-score) [18]: 5.13 | glycan array binding signal (z-score) [19]: -0.099 | glycan array binding signal (z-score) [20]: -0.31 | glycan array binding signal (z-score) [21]: -0.101 | glycan array binding signal (z-score) [22]: -0.357 | glycan array binding signal (z-score) [23]: -0.541 | glycan array binding signal (z-score) [24]: -0.023 | glycan array binding signal (z-score) [25]: 4.64 | glycan array binding signal (z-score) [26]: 4.38 | glycan array binding signal (z-score) [27]: -0.498 | glycan array binding signal (z-score) [28]: 5.77 | glycan array binding signal (z-score) [29]: 3.81 | glycan array binding signal (z-score) [30]: 4.2 | glycan array binding signal (z-score) [31]: 5.29 | glycan array binding signal (z-score) [32]: 4.51 | glycan array binding signal (z-score) [33]: 4.02 | glycan array binding signal (z-score) [34]: 0.54 | glycan array binding signal (z-score) [35]: -0.377 | glycan array binding signal (z-score) [36]: 7.67 | glycan array binding signal (z-score) [37]: 1.87 | glycan array binding signal (z-score) [38]: -0.297 | glycan array binding signal (z-score) [39]: -0.359 | glycan array binding signal (z-score) [40]: -0.226 | glycan array binding signal (z-score) [41]: -0.383 | glycan array binding signal (z-score) [42]: -0.44 | glycan array binding signal (z-score) [43]: -0.392 | glycan array binding signal (z-score) [44]: -0.205 | glycan array binding signal (z-score) [45]: -0.365 | glycan array binding signal (z-score) [46]: -0.472 | glycan array binding signal (z-score) [47]: -0.503 | glycan array binding signal (z-score) [48]: -0.628 | glycan array binding signal (z-score) [49]: -0.211 | glycan array binding signal (z-score) [50]: -0.508 | glycan array binding signal (z-score) [51]: 4.69 | glycan array binding signal (z-score) [52]: -0.421 | glycan array binding signal (z-score) [53]: -0.449 | glycan array binding signal (z-score) [54]: -0.377
